In PubChem BioAssay AID1030 (National Center for Advancing Translational Sciences (NCATS), 2008):
Where “and” joins values, the source holds several entries; their conditions need not be identical. Identical values can stand only once. Out of some 220,000 compounds screened, about 16,000 (7.3%) were called active. Where a call stands in place of a potency, no number is given. Another 25% or so got no clear call; they are omitted. Calls come from the whole dose curve; as a rule, active = well fitted inhibition curve with a large enough effect (not every such curve was filed as active); inconclusive = small, poorly fitted or top-dose-only effect, or another doubt; inactive = no such curve, though single readings can be large or run the other way. This excerpt belongs to a sample that is enriched for actives. The source holds several records for some structures; these can differ, active in one and inactive in another.
Potency is the fitted concentration of half-maximal effect.

These compounds were tested against Aldehyde dehydrogenase 1A1 (Homo sapiens) (UniProt P00352) (assay: qHTS Assay for Inhibitors of Aldehyde Dehydrogenase 1 (ALDH1A1)). Settings: Purified ALDH1A1, NADH fluorescence, propionaldehyde substrate; series mostly up to 75.3 µM.
Chain of Aldehyde dehydrogenase 1A1 (Homo sapiens) (P00352 whole entry, looked up): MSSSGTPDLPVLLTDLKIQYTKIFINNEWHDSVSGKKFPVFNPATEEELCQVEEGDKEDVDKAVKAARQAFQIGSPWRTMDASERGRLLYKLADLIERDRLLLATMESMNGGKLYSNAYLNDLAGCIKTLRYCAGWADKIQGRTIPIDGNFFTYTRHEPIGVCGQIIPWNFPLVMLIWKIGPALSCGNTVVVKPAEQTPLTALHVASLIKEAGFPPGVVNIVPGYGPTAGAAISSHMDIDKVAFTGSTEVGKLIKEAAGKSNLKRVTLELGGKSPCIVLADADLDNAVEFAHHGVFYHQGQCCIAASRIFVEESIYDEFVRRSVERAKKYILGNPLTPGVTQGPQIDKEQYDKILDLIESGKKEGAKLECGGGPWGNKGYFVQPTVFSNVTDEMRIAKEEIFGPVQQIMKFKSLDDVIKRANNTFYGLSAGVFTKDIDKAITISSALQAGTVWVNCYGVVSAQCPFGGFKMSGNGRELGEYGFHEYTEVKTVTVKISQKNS
`C=CCN1CCC2(C)c3cc(O)ccc3CC1[C@@H]2C` (stereo partly drawn) was tested, and the Potency was “inactive”.
For `NCCc1ccc(S(=O)(=O)F)cc1`, the Potency was “inactive”.
For `CCOP(=O)(OCC)C(NC(=O)c1ccc(OC)cc1)C(Cl)(Cl)Cl` (stereo not drawn), the Potency was “inactive”.
`COc1ccc(-c2nn(CCC#N)cc2C(=O)O)cc1` was tested, and the Potency was “inactive”.
In the case of `CC(C)(Cc1c[nH]c2ccc(Cl)cc12)NCCOc1ccccc1OCC1CC1`, the Potency was “inactive”.
`C[C@@]1([C@@H](NP(=O)(c2ccccc2)c2ccccc2)c2ccccc2)C[C@H]1CCO` was tested, and the Potency was “inactive”.
With `CCCCC/C=C\C/C=C\C/C=C\CCCCCCC(=O)NCCO` the Potency was “inactive”.
With `N[C@H](Cc1o[nH]c(=O)c1Cl)C(=O)O` the Potency was “inactive”.
For `COP(=O)(NS(=O)(=O)c1ccccc1)OC`, the Potency was “inactive”.
With `N#CCCCl` the Potency was “inactive”.
For `O=C(CCN1CCCCC1)NCC(=O)Nc1ccc(Br)cc1C(=O)c1ccccc1`, the Potency was “inactive”.
`CCCCC/C=C\C/C=C\C/C=C\C/C=C\CCCCCC(=O)NCCO` was tested, and the Potency was “inactive and 14.1 µM (active)”.
With `CCCCC/C=C\C/C=C\C/C=C\C=C\[C@H](CCCC(=O)O)OO` the Potency was “inactive”.
For `Cc1ccc(-n2c(-c3ccc([N+](=O)[O-])cc3)nc3ccccc3c2=O)cc1`, the Potency was 7.51 µM (active).
In the case of `CS(=N)(=O)CC[C@H](N)P(=O)(O)O` (stereo partly drawn), the activity, negative = inhibition was 4.42% [at 13.5 µM] (inactive).
With `OC(Cn1c2ccccc2c2ccccc21)C[n+]1ccccc1` (stereo not drawn) the Potency was “inactive”.
With `CCNc1nc2[nH]c(=O)c3c(c2s1)OC(N)=C(C#N)C3c1cccs1` (stereo not drawn) the Potency was “inactive”.
`CC(C)(O)/C=C\C(=O)[C@](C)(O)[C@H]1[C@H](O)C[C@]2(C)[C@@H]3CC=C4[C@@H](C=C(O)C(=O)C4(C)C)[C@]3(C)C(=O)C[C@@]12C` was tested, and the activity, negative = inhibition was 8.67% [at 13.5 µM] (inactive).
`Cc1ncsc1CCCl` was tested, and the Potency was “inactive”.
With `N[C@H](C(=O)O)c1cc(=O)[nH]o1` the Potency was “inactive”.
`Cc1noc(C)c1CSc1nc2cc(S(=O)(=O)N3CCOCC3)ccc2o1` was tested, and the Potency was 3.55 µM (active).
For `CC1=CC(=O)C2=C(C)C[C@H](O)[C@H]3[C@H](C)C(=O)O[C@@H]3C12` (stereo partly drawn), the Potency was “inactive”.
`CCCCCCCCc1[se]c2ccccc2c1Br` was tested, and the Potency was “inactive”.
In the case of `CCN1CCN(c2ccc([N+](=O)[O-])cc2C#N)CC1`, the Potency was “inactive”.
With `O=c1c2ccccc2nc(-c2ccccc2)n1-c1ccccn1` the Potency was “inactive”.
For `OC1/C(=C/c2ccc(C(F)(F)F)cc2)N2CCC1CC2` (stereo not drawn), the Potency was “inactive”.
`C[C@]12CC[C@@H]3C(=CCc4cc(O)ccc43)[C@@H]1CCC2=O` was tested, and the Potency was 0.501 µM (active).
For `COP(=O)(OC)C(NC(=O)c1ccc(C)cc1)C(Cl)(Cl)Cl` (stereo not drawn), the Potency was “inactive”.
`CCOP(=O)(OCC)C(NC(=O)c1ccc(C)cc1)C(Cl)(Cl)Cl` (stereo not drawn) was tested, and the Potency was “inactive”.
`O=C(COC(=O)Cc1ccccc1)Nc1ccc(F)cc1` was tested, and the Potency was “inactive”.
For `COc1cc(-n2c(=S)[nH]c3ccc(C)cc3c2=O)c(Cl)cc1Cl`, the Potency was “inactive”.
In the case of `C[C@@]12CC[C@H](O)C[C@@H]1CC[C@@H]1[C@@H]2CC[C@@]2(C)[C@@H](C3=CC(=O)OC3)[C@H](O)C[C@]12O`, the activity, negative = inhibition was 23.8% [at 13.5 µM] (inactive).
For `CSC1=NP(=S)(SC)N(C)c2nc3n(c21)CCC3` (stereo not drawn), the Potency was “inactive”.
With `CNC(=O)N(C)c1nnc(C(C)(C)C)s1` the Potency was “inactive”.
`Cc1nc2nc(C)c(CCC(=O)N3CCC4(CC3)OCCO4)c(C)n2n1` was tested, and the Potency was “inactive”.
For `COc1ccccc1-n1c(O)c(C=NC2CC2)c(=O)[nH]c1=O`, the Potency was “inactive”.
In the case of `Cc1ccc2c(c1)=C/C(=C\c1c(O)[nH]c(=O)[nH]c1=O)C(=O)N=2`, the Potency was 1.58 µM (active).
In the case of `CN(C)P(=S)(Nc1ccccc1)C(Cl)(Cl)Cl` (stereo not drawn), the Potency was “inactive”.
In the case of `CN1C2CC3CC1C(O3)C2O` (stereo not drawn), the Potency was “inactive”.
For `O=c1[nH]c(=O)n(-c2ccccc2)c(O)c1C=NC12CN3CN(CN(C3)C1)C2`, the Potency was “inactive”.
For `OC(CNC1CCCCC1)c1ccccc1` (stereo not drawn), the Potency was “inactive”.
`O=C1NC(=O)N(c2ccccc2)C(=O)/C1=C/c1ccc([N+](=O)[O-])s1` was tested, and the Potency was 22.4 µM (active).
With `Cc1cccc2c(CCN)c[nH]c12` the Potency was “inactive”.
In the case of `N#Cc1ccc(Cn2cc(C(=O)c3ccco3)c3ccccc32)cc1`, the Potency was “inactive”.
For `COC1CC(OC2CC[C@@]3(C=O)C4CC[C@]5(C)C(C6=CC(=O)OC6)CC[C@@]5(O)C4CC[C@]3(O)C2)OC(C)C1O` (stereo partly drawn), the Potency was “inactive”.
For `O=NO`, the Potency was “inactive and 11.2 µM (active)”.
In the case of `CN1[C@@H]2CC[C@H]1CC(OC(=O)c1cc(Cl)cc(Cl)c1)C2` (stereo partly drawn), the Potency was “inactive”.
In the case of `Cc1ccc(-n2c(C)cc(/C=C3\C(=O)NC(=O)N(C)C3=O)c2C)cc1C`, the Potency was 17.8 µM (active).
`CC(Cc1cccs1)NCc1ccc(Cl)cc1` (stereo not drawn) was tested, and the Potency was “inactive”.
With `O=C(CN1CCCCC1)Nc1ccc(Br)cc1C(=O)c1ccccc1Cl` the Potency was “inactive”.
For `c1ccc(CCCCN2CCC(c3ccccc3)CC2)cc1`, the Potency was “inactive”.
`COc1ccc(C(=O)CC2C(=O)N(C)C(=O)N(C)C2=O)cc1` was tested, and the Potency was 17.8 µM (active).
In the case of `C[C@@]12CC[C@H]3[C@@H](CC[C@]4(O)C[C@H](O)CC[C@@]34C=O)[C@]1(O)CC[C@@H]2C1=CC(=O)OC1`, the Potency was “inactive”.
